These results are taken from PubChem BioAssay (NCATS).

The experiment deals with HIV-1 nucleocapsid protein NCp7 (binding to TG oligonucleotide). The experiment can be described thus: HIV Nucleocapsid (AID 346).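 Further: potency is for inhibitors that block NC binding and lower polarization.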 The settings on record: HIV-1 NC / fluorescein-TGTGTGTG probe, fluorescence polarization. The procedure, abridged: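 HIV-1 NC (100 nM) binding to fluorescein-labelled ssDNA TG4xF (10 nM) in Hepes pH 7.5, 250mM NaCl, 1uM ZnCl2, TCEP and 2-mercaptoethanol; compounds pin-transferred, 1 hr room temperature, fluorescence polarization read on CCD imager.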

Values without a mark were called inactive. How the calls were made is not given here. Where only a bound is given, the exact number is not on record here.
Potency means the concentration at half of the fitted maximal effect.

As for `c1ccc(-c2ccc(N3CCCC4(CCNCC4)C3)cc2)cc1`, the Potency was more than 20 µM.

As for `COCCNc1nc(-c2cccc(NS(C)(=O)=O)c2)nc2ccccc12`, the Potency was more than 20 µM.

Regarding `O=C(O)C1CCN(c2ncnc3ccc(-c4ccccc4C(F)(F)F)cc23)CC1`, the Potency is more than 20 µM.

As for `O=C(c1ccncc1)N1CCC[C@@]2(CCN(Cc3cc(C(F)(F)F)cc(C(F)(F)F)c3)C2)C1`, the Potency is more than 20 µM.

Consider `COCCn1c(=O)c(-c2ccc(OC)cc2)nc2cnc(Oc3ccccc3)nc21`, for which the Potency was more than 20 µM.

Take `Cn1cccc1C(=O)N1CCC2(CCCN(Cc3ccncc3)C2)CC1`: the Potency is more than 20 µM.

For `O=C(c1cccc(F)c1)N1CCC[C@@]2(CCN(Cc3ccncc3)C2)C1`, the Potency was more than 20 µM.

`O=c1cnc2cnc(N3CCNCC3)nc2n1Cc1ccc(F)cc1`: the Potency was more than 20 µM.

For the molecule `N#Cc1ccc(CN2CCCC3(CCN(S(=O)(=O)c4ccccc4)CC3)C2)cc1`, the Potency is more than 20 µM.

Regarding `Cc1ccccc1-c1cncnc1NC1CCNCC1`, the Potency is more than 20 µM.

Consider `N#Cc1cccc(NC(=O)N2CCCC3(CCN(C(=O)c4ccncc4)CC3)C2)c1`, for which the Potency was more than 20 µM.

For `COCCn1c(=O)c(-c2ccccc2)nc2cnc(Oc3ccc(OC)cc3)nc21`, the Potency was more than 20 µM.

Regarding `N#CCCn1c(=O)c(-c2ccc(F)cc2)nc2cnc(N3CCNCC3)nc21`, the Potency is more than 20 µM.

As for `COc1ccc(C(=O)N2CCC3(CC2)CN(C(=O)NC(C)C)C3)cc1`, the Potency was more than 20 µM.

Take `CNc1ncnc2ccc(-c3cccc(OC)c3)cc12`: the Potency is more than 20 µM.

As to `N#CCCn1c(=O)c(-c2cccs2)nc2cnc(Nc3ccccc3)nc21`, the Potency was more than 20 µM.

Turning to `CCNc1ncc2nc(-c3cccs3)c(=O)n(C)c2n1`, the Potency is more than 20 µM.

As for `COc1ccccc1-c1ccc2ncnc(N3CCN(C)CC3)c2c1`, the Potency is more than 20 µM.

Turning to `COCC(=O)N1CCC[C@@]2(CCN(c3ccncc3)C2)C1`, the Potency is more than 20 µM.

`COc1ccc(Oc2ncc3nc(-c4cccs4)c(=O)n(C)c3n2)cc1`: the Potency is more than 20 µM.

On to `CC(=O)N1CCC2(CCCN(C(=O)Nc3cccc(C#N)c3)C2)CC1`, for which the Potency is more than 20 µM.

With `CC(C)NC(=O)N1CCC2(CC1)CCN(S(=O)(=O)c1ccccc1)CC2`, the Potency was more than 20 µM.

With `Cc1ccccc1-c1cc(N2CCNCC2)ncn1`, the Potency is more than 20 µM.

Regarding `O=C(Nc1ccccc1)N1CC2(CCN(S(=O)(=O)c3ccccc3)CC2)C1`, the Potency is more than 20 µM.

Regarding `CNc1nc(-c2ccccc2C(F)(F)F)nc2ccccc12`, the Potency is more than 20 µM.

For the molecule `COc1ccccc1CNc1cc(-c2c(C)noc2C)ncn1`, the Potency is more than 20 µM.

As to `O=S(=O)(c1ccccc1)N1CCC2(CCCN(c3ncccn3)C2)CC1`, the Potency is more than 20 µM.

Turning to `Cc1noc(C)c1-c1cncnc1NCc1cccnc1`, the Potency was more than 20 µM.

In the case of `COc1ccc2[nH]cc(CCNc3nc(-c4c(C)noc4C)nc4ccccc34)c2c1`, the Potency was more than 20 µM.

Consider `O=C(c1ccco1)N1CCC2(CCCN(Cc3ccncc3)C2)CC1`, for which the Potency was more than 20 µM.

Regarding `COCCn1c(=O)cnc2cnc(N3CCNCC3)nc21`, the Potency is more than 20 µM.

As for `FC(F)(F)c1ccccc1-c1nccc(NCCN2CCOCC2)n1`, the Potency is more than 20 µM.

`CN1CCN(c2ncc3nc(CCc4ccccc4)c(=O)n(CCc4ccccc4)c3n2)CC1`: the Potency is more than 20 µM.

Regarding `Cn1cccc1C(=O)N1CCC2(CC1)CN(c1cccc(-c3ccccc3)c1)C2`, the Potency was more than 20 µM.

As to `N#CCCn1c(=O)cnc2cnc(OCc3ccccc3)nc21`, the Potency is more than 20 µM.

As to `O=S(=O)(c1ccccc1)N1CCC2(CCN(c3ncccn3)CC2)CC1`, the Potency is more than 20 µM.

In the case of `Cn1cc(-c2nc3cnc(N4CCNCC4)nc3n(CCc3ccccc3)c2=O)c2ccccc21`, the Potency is more than 4 µM.

For the molecule `COc1ccc(-n2c(=O)c(-c3cn(C)c4ccccc34)nc3cnc(OC)nc32)cc1`, the Potency is more than 20 µM.

As for `O=C(c1cc(C(F)(F)F)cc(C(F)(F)F)c1)N1CCC2(CCN(Cc3nccs3)CC2)CC1`, the Potency is more than 20 µM.

Regarding `COCCn1c(=O)cnc2cnc(N(C)C)nc21`, the Potency was more than 20 µM.

On to `O=c1c(-c2cccc(Cl)c2)nc2cncnc2n1Cc1ccc(F)cc1`, for which the Potency is more than 20 µM.

Take `CCNc1ncc2nc(-c3cn(C)c4ccccc34)c(=O)n(C)c2n1`: the Potency is more than 20 µM.

`CNc1ccnc(-c2c(C)noc2C)n1`: the Potency is more than 20 µM.

For `Cn1cccc1C(=O)N1CCC2(CC1)CN(Cc1cc(C(F)(F)F)cc(C(F)(F)F)c1)C2`, the Potency is more than 20 µM.

With `COCCNc1ncnc2ccc(-c3ccc(N(C)C)cc3)cc12`, the Potency is more than 20 µM.

Regarding `CCNc1ncc2nc(C)c(=O)n(C[C@H]3CCCO3)c2n1`, the Potency is more than 20 µM.

With `Cc1cnc(CNc2cc(-c3ccccc3CN(C)C)ncn2)cn1`, the Potency was more than 20 µM.
